This is a sample that favours compounds with a hit; in the whole collection about 8% have one here.
SW480 rerep: A quantitative high throughput screen for small molecules that induce DNA re-replication in SW480 colon adenocarcinoma cells | SW480 DNA re-replication, Hoechst DNA content imaging, 48 h | Potency, µM (series often up to 46.1 µM), for inactives: at the top dose re-replication activation, most hits filed as activators | 1.8% of 340,000 active | AID 624297, 2012; note: % of control where 0% means no effect; nearly all actives have a fitted effect of over 55% in size
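Per well, 250 cells were exposed to pinned compound for 48 hr. Nuclear DNA was visualised with Hoechst (40 min, 37 C) and total object intensity recorded by fluorescence scanning.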
KB-3-1 tox: qHTS assay for MDR1-selective chemotherapeutics: Primary screen using the parental adenocarcinoma cell KB-3-1; Potency, µM (titrated, usually from 46.1 µM), usual class: cytotoxic; 1.4% of 400,000 active; KB-3-1 viability, CellTiter-Glo ATP luminescence, 72 h; note: % is set by controls: 0 for no effect and ±100 for the full control effect; nearly all actives have a fitted effect of over 60% in size
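Here the drug-naive KB-3-1 line serves as comparator for MDR sub-line selectivity; cells received compound titrations, 72 h at 37 °C, then CellTiter-Glo readout.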
KB-V1 cytotox: qHTS assay for MDR1-selective chemotherapeutics: Primary screen using the drug-selected MDR subline cells KB-V1. KB-V1 MDR cells viability, CellTiter-Glo, 72 h. AID 1347076, 2019. Potency, µM (highest dose often 46.1 µM), hits mostly cytotoxic. 3.4% of 400,000 active; note: % is set by controls: 0 for no effect and ±100 for the full control effect; nearly all actives have a fitted effect of over 60% in size
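KB-V1, DMEM (no phenol red) + 10% FBS; cpd pin-transferred, titration series; 72 h, 37 degrees C; CellTiter-Glo, luminescence. Data normalized, curve-fit.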
HT1080 IDH1KD tx: qHTS for induction of synthetic lethality in tumor cells producing 2HG: qHTS for the HT-1080-IDH1KD cell line; HT-1080 IDH1 knockdown viability, ATP luminescence, 48 h; Potency, µM (highest dose often 46.1 µM), for inactives: top-dose activity, negative = toxicity, usual class: cytotoxic; 2% of 360,000 active;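 note: 0% = DMSO wells and -100% = cell-free medium wells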
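IDH1KD HT-1080 cells, 750/well, RPMI + 5% FBS; compound pinned after 2 h settling; 48 h, 37 °C; CellTiter-Glo luminescence; % activity normalised to DMSO and no-cell wells; curves fitted, classed by r2 and efficacy.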
MCF10A rerep: A quantitative high throughput screen for small molecules that induce DNA re-replication in MCF 10a normal breast cells. Potency, µM (series often up to 46.1 µM), inactives show at the highest dose activity, positive = re-replication, hits mostly activators. 2.9% of 350,000 active. MCF 10A DNA re-replication, Hoechst nuclear intensity, 48 h; note: % of control where 0% means no effect; nearly all actives have a fitted effect of over 50% in size
HT1080-NT tox: qHTS for induction of synthetic lethality in tumor cells producing 2HG: qHTS for the HT-1080-NT fibrosarcoma cell line | 1.6% of 360,000 active | AID 686970, 2013 | HT-1080-NT fibrosarcoma viability, CellTiter-Glo ATP luminescence, 48 h | Potency, µM (titrated, usually from 46.1 µM), for inactives: at the highest dose activity, negative = less viability, most hits filed as cytotoxic;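 note: NT is the 2HG producing partner of a matched IDH1 knockdown line; 0% = DMSO-treated cells and -100% = media-only wells without cells; nearly all actives have a fitted effect of over 55% in size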
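Luminescent CellTiter-Glo readout after 48 hours of compound exposure at 37 degrees C defined viability of HT-1080-NT cells. Activity was normalized to DMSO wells and cell-free media wells; concentration-response curves were fitted and assigned curve classes.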
Starred values were filed as active, the others as inactive; i = inactive; ? = inconclusive; . = not tested or not shown; [ ] = remark or other dose. Calls come from the whole dose curve; as a rule, active = well fitted curve in the direction sought with a large enough effect; inconclusive = small, poorly fitted or top-dose-only effect, or another doubt; inactive = no such curve, though single readings can be large; an effect the other way counts as inactive or inconclusive. Potency is the fitted concentration of half-maximal effect.

SMILES	SW480 rerep	KB-3-1 tox	KB-V1 cytotox	HT1080 IDH1KD tx	MCF10A rerep	HT1080-NT tox
O=S(=O)(NCc1ccc(F)cc1)c1ccc2[nH]c3c(c2c1)CCCCC3	.	i	i	.	.	.
CN1CCN(C(=S)c2ccc(-c3cc(Cl)ccc3Cl)o2)CC1	7%	i	i	-4%	-3%	-10%
CC1(C)Cc2c(C#N)c(NCCN3CCOCC3)nc(-c3ccco3)c2CO1	17%	i	i	2%	23µM*	-2%
CCCN(CC(=O)Nc1ccc(Cl)cc1Cl)C(=O)c1ccc(=O)[nH]c1	11%	i	i	0%	6%	0%
COc1cc(/C=N\Nc2nc3ccccc3[nH]2)cc(OC)c1OC	0%	i	5.8µM*	-20%	?	-24%
CCCN1CCN(CCCNC(=S)Nc2ccc3nc(N4CCN(CC)CC4)cc(C)c3c2)CC1	3%	i	?	-4%	16%	-2%
Cn1c(-c2cccs2)nc2ccccc21	-3%	i	i	0%	-1%	0%
Cc1ccc(NC(=O)CSc2nc3ccccc3c3nc(CCc4c(C)n[nH]c4C)nn23)cc1F	10µM*	i	i	7.9µM*	3.7µM*	-28%
Cc1ccc(N(C)S(=O)(=O)c2ccc3[nH]c4c(c3c2)CCCC4)cc1	.	i	18µM*	.	.	.
C(=C\c1nc(N2CCCCCC2)c2ccccc2n1)/c1ccccc1	?	i	18µM*	?	21µM*	?
COc1ccc(O)c(/C=N/Nc2nc(C)cc(-c3ccccc3)n2)c1	-43%	i	?	?	?	?
Cc1ccc(S(=O)(=O)N2CCN(c3nc(-c4ncco4)nc4ccccc34)CC2)cc1	.	.	.	-7%	.	-9%
Cn1cnc([N+](=O)[O-])c1Sc1nc2ccccc2[nH]1	20%	i	i	18µM*	?	?
O=C(O)c1ccccc1-c1ccccc1C(=O)Nc1ccc2c(c1)C(O)c1ccccc1-2 (configuration not stated)	.	i	i	4%	.	10%
Cc1nc(NC(=O)c2cccc(-c3cc4ccccc4oc3=O)c2)ccc1Br	-2%	?	?	8%	21µM*	20%
CN(C)S(=O)(=O)c1cccc(NC(=O)CSc2nc3ccccc3n2-c2ccccc2)c1	?	?	2.3µM*	?	?	-23%
O=C(Cc1cccc(NC(=O)C2CCCN(C(=O)C3CC3)C2)c1)Nc1cccc(C(=O)N2CCOCC2)c1 (configuration not stated)	23%[9.22 µM]	i	i	5%	?	10%
N#C/C(=C/c1ccc(N2CCCCCC2)o1)c1ccc(F)cc1	12µM*	?	?	9.2µM*	3.3µM*	?
CCCn1c(=NC(=O)c2ccncc2)c(C#N)cc2c(=O)n3cccc(C)c3nc21	27%	i	i	5%	-3%	3%
CCN(CC)CCn1c(NCc2ccccn2)nc2ccccc21	3%	i	i	4%	5%	9%
Cn1cc([N+](=O)[O-])c(C(=O)NCc2cc3cc(Cl)ccc3[nH]2)n1	-2%	9.2µM*	i	17%	26%	1%
